Shown are actives, neighbours in structure and some others; about 1.3% of the full set was active somewhere.
Calpain2 inh: blocks pig calpain II enzyme activity. purified calpain II, fluorogenic peptide substrate, 30 min. inhibition, % at 16 µM. 0.37% of 220,000 active. AID 1236;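 active = inhibition above about 50%, limit read from the data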
S1P4 antagonist: antagonists of human S1P4 receptor; inhibition, % at 4.98 µM; 0.26% of 220,000 active; S1P4-expressing cells, antagonist mode, reporter read-out; AID 1510; in the data active = inhibition above about 29%
Target sequence (O95977 whole entry, looked up): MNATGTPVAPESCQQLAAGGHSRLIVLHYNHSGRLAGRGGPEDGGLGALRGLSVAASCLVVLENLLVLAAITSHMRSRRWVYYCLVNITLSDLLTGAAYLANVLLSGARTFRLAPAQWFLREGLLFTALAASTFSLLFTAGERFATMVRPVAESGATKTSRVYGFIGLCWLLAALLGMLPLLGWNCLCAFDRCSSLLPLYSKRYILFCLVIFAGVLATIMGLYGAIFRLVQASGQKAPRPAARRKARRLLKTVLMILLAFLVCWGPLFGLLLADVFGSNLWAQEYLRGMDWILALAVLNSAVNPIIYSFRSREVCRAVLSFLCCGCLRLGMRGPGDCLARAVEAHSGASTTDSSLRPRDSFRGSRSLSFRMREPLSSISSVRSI
S1P4 agonist: human S1P4 receptor agonism. activation, % at 4.98 µM. 0.35% of 220,000 active. AID 1509. S1P4-expressing cell line, agonist reporter assay. O95977; in the data active = activation above about 11%
PERK inhibitor: inhibitors of human PERK kinase. Q9NZJ5. CHO PERK-DD fusion, SEAP luminescence translation reporter. inhibition, % at 5.6 µM. 0.17% of 220,000 active. AID 1416;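 active = inhibition above the mean inhibition of all tested compounds plus 3 SD, set separately per screening campaign, cut at about 2.9% in these data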;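 note: PERK kinase domain activated by AP20187 dimerizer at 100 nM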
S1P3 antagonist: blocks the human S1P3 receptor; CHO S1P3 NFAT-BLA reporter, FRET fluorescence, antagonist mode; Q99500; 0.27% of 170,000 active; inhibition, % at 4.98 µM; AID 485;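 active = inhibition above the plate cutoff, the mean inhibition of test wells on that plate plus 3 SD, cut at about 28% in these data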;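 note: cells challenged with S1P at its EC80 of 0.8 µM; blue over green emission ratio from cleaved BLA substrate after 4 h stimulation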
Large screens that a line does not name were inactive.

N#CC(C#N)=Cc1ccccc1OCc1ccccc1	none
O=C(NCc1cccnc1)C1CCC(CNS(=O)(=O)c2ccc(Cl)cc2)CC1 (stereo not drawn)	Calpain2 inh 55
CC1(C(=O)OCc2cc(=O)n3cc(Br)ccc3n2)CC1(Cl)Cl (stereo not drawn)	none
Cn1c(SCc2ccccc2)nnc1-c1ccc2c(c1)OCO2	none
CN(c1nnc(N)s1)C1CCCCC1	S1P3 antagonist 95
CCOC(=O)c1ccc(N=c2sc(C(=O)OC)cc(=O)n2C2CC2)cc1	PERK inhibitor 3.1
Cc1ccc(-c2csc(/C=C3\SC(C)C(=O)N3CC(=O)Nc3ccccc3F)n2)cc1 (stereo not drawn)	Calpain2 inh 67
CCCCOc1ccc(C(=O)N/C(=C\c2cccc([N+](=O)[O-])c2)C(=O)OC(C)C)cc1	Calpain2 inh 51 (no result: S1P3 antagonist)
NC(=O)c1ccc(-n2nnnc2Oc2ccccc2C(=O)N2CCOCC2)cc1	Calpain2 inh 51
CCN1/C(=C/c2ccc3ccccc3[n+]2CC)C=Cc2ccccc21	none (no result: S1P3 antagonist)
CCOC(=O)C1CN(S(=O)(=O)c2ccc(C)cc2)C1	Calpain2 inh 53 (no result: S1P3 antagonist)
Cc1cc(C)c(S(=O)(=O)NCc2ccncc2)c(C)c1	none (no result: S1P3 antagonist)
COCC(C)NC(C(=O)Nc1ccc(C)c(Cl)c1)c1ccccc1 (stereo not drawn)	none (no result: S1P3 antagonist)
Cc1[nH]c2ccccc2c1/C=N/NC(=O)c1cccc([N+](=O)[O-])c1	none
O=C(O)CCCCCNS(=O)(=O)c1c(Cl)cccc1Cl	none
O=C(CSc1cccc[n+]1[O-])c1cc(Cl)ccc1Cl	Calpain2 inh 70
Cc1ccccc1NC(=S)N(CCc1c(C)[nH]c2ccc(F)cc12)Cc1cccnc1	Calpain2 inh 64
Cc1ccc(NC(=O)/C(C#N)=C(\N)C(Cl)(Cl)Cl)nc1	none
CC(C)CNS(=O)(=O)c1ccc(CCC(=O)Nc2cc(Cl)ccc2Oc2ccccc2)cc1	Calpain2 inh 71 (no result: S1P3 antagonist)
Cc1ccc(Cl)cc1N1CCN(C(=O)Cc2cn(C)c3ccccc23)CC1	Calpain2 inh 55 (no result: S1P3 antagonist)
O=C(Cc1cn(Cc2cccc(Cl)c2)c2ccccc12)N1CCCC1	Calpain2 inh 52
O=C(O)Cn1ccnc1	PERK inhibitor 2.9
Cn1c(N)c(C(=O)COC(=O)CC2CC3CCC2C3)c(=O)n(C)c1=O (stereo not drawn)	Calpain2 inh 92
CCOC(=O)C1C(=O)CC(C)(O)C(C(=O)OCC)C1c1ccc([N+](=O)[O-])cc1 (stereo not drawn)	none
O=C(c1ccc(Br)cc1)N(Cc1nc2ccccc2c(=O)[nH]1)C1CCCC1	none
Nc1nc(Cl)nc2c1ncn2[C@@H]1O[C@H](CO)[C@@H](O)[C@H]1O	PERK inhibitor 5.6
Fc1ccccc1N1CCN(C(c2cccs2)c2nnnn2CCc2ccccc2)CC1 (stereo not drawn)	Calpain2 inh 55
COc1cc([N+](=O)[O-])cc2sc(NC(=O)C(C)(C)C)nc12	PERK inhibitor 3.5
O=C1c2ccccc2C(=O)c2c1cccc2N1CCCC1	Calpain2 inh 51
COc1ccc(CNc2nc3c(c(=O)n(Cc4ccc(Cl)cc4)c(=O)n3C)n2C)cc1	Calpain2 inh 84
CC(=O)Nc1c(Br)cc(N2C(=O)CCC2=O)cc1Br	PERK inhibitor 3.1 (no result: S1P3 antagonist)
N#CC1CC(c2ccccc2)=NN1c1ccccc1[N+](=O)[O-] (stereo not drawn)	none
CSC(=S)N/N=C(\C)c1ccc(Br)cc1	none
Cc1ccc(OCc2n[nH]c(=S)n2C2CCCCC2)cc1	Calpain2 inh 61 (no result: S1P3 antagonist)
CCOC(=O)C1=C(CNC(C)(C)CC(C)(C)C)NC(=O)NC1c1cccc([N+](=O)[O-])c1 (stereo not drawn)	Calpain2 inh 61
CCCCOc1ccc(C(=O)N/C(=C\c2cccc([N+](=O)[O-])c2)C(=O)OCCC)cc1	none (no result: S1P3 antagonist)
CC(/C=N/NC(=O)c1cnccn1)=C\c1ccco1	none
S=C(NCc1ccncc1)Nc1cccc(Cl)c1	none
Nc1ncccc1OCc1ccc(Cl)c(Cl)c1	none
Cc1cccc(OCc2n[nH]c(=S)n2C2CCCCC2)c1	Calpain2 inh 61 (no result: S1P3 antagonist)
Cn1cnc(S(=O)(=O)Nc2ccc(OC(F)F)cc2)c1	none
CCSc1nnc(NC(=O)c2cc(-c3ccccc3O)n[nH]2)s1	PERK inhibitor 3.8
O=C(c1cccc(S(=O)(=O)N2CCc3ccccc32)c1)N1CCN(c2ccccn2)CC1	none
CSc1ncccc1C(=O)Nc1ccc(S(=O)(=O)NC2=NCCCCC2)cc1	none
CNC(=O)COC(=O)c1cc2c(C)nn(-c3ccc(F)cc3)c2s1	none (no result: S1P3 antagonist)
CC(C)S(=O)(=O)c1csc(NC(=O)Nc2cccc([N+](=O)[O-])c2)c1Cl	none
O=C(CS(=O)(=O)c1cn(Cc2ccc(Cl)cc2)c2ccccc12)N1CCCC1	none
Cc1csc2c(N3CCN(C(=O)Nc4ccccc4)CC3)ncnc12	none
CC(C)CCNC(=O)C12CN(Cc3ccccc3)CC1C(c1ccc([N+](=O)[O-])cc1)=NO2 (stereo not drawn)	Calpain2 inh 58 (no result: S1P3 antagonist)
O=C(Nn1cnnc1)c1cc(-c2cccc(Br)c2)nc2ccccc12	none
CCCC(=O)Nc1ccc(Sc2ccc([N+](=O)[O-])cc2)cc1	Calpain2 inh 58 (no result: S1P3 antagonist)
CC(C)C(=O)N1CCN(c2ccc(NC(=O)c3ccc([N+](=O)[O-])o3)cc2Cl)CC1	S1P4 antagonist 47
S=c1[nH]nc(COc2ccc(Cl)cc2)n1C1CCCCC1	none (no result: S1P3 antagonist)
COc1ccc(OCCC(=O)OCC(=O)Nc2cccc(S(=O)(=O)N3CCOCC3)c2)cc1	PERK inhibitor 3.3
O=C(CCCCn1c(=O)c2ccccc2n(CC(=O)NC2CCCC2)c1=O)NCc1ccco1	Calpain2 inh 68
CCN(CC)c1ccc(C(=O)NNC(=O)CCl)cc1	Calpain2 inh 69
Cc1ccc(-c2ccc(S(=O)(=O)N3CCCC3)cc2)cc1	none
O=C(O/N=C1\CCCCC1c1ccc([N+](=O)[O-])cc1[N+](=O)[O-])c1c(F)cccc1F (stereo not drawn)	Calpain2 inh 63 (no result: S1P3 antagonist)
Cc1ccccc1NC(=S)N1CCC(NC(=O)c2ccco2)CC1	none
O=C(Nc1cc(C(F)(F)F)cc(C(F)(F)F)c1)Nc1cnn(-c2ccc([N+](=O)[O-])cc2)c1C(F)(F)F	none
Cc1ccc2[nH]c3c(NCc4ccco4)ncnc3c2c1	S1P3 antagonist 59
Cc1ccc(S(=O)(=O)N2CC(=NO)C2)cc1	S1P3 antagonist 66
CCOC(=O)/C(=C\c1ccccc1)C(=O)c1cc(C(C)=O)c(Nc2ccccc2)s1	none (no result: S1P3 antagonist)
C=CCC1(Cl)C(=O)C(Cl)=C(N2CCN(C)CC2)C1(OC)OC (stereo not drawn)	none
CCN(CC)S(=O)(=O)c1cc(C)ccc1NC(=S)Nc1cccnc1	none
COC(=O)c1c(C)[nH]c(C(C)=O)c1C	PERK inhibitor 3.0
Nc1nnc(N2CCCCC2)s1	none
COCc1nc2ccccc2n1Cc1ccc(Br)cc1	Calpain2 inh 57
O=C1OC(c2cccc([N+](=O)[O-])c2)C2(CCCC2)C(=O)C12CCCCC2 (stereo not drawn)	Calpain2 inh 53

Screening results (PubChem BioAssay)
